These results are taken from PubChem BioAssay (EPA / NIEHS).

Test [1] can be described thus: APR_HepG2_NuclearSize_72hr: Apredica 72-hour HepG2 Assay for Nuclear Size (AID 2282925). The following applies: high-content imaging, actives raise or lower the signal. Put shortly:
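HepG2 cells were exposed to compounds at ten concentrations from 0.39 to 200 uM (duplicate, 0.5% DMSO final) for 72 hr. After fixation in 3.7% formaldehyde, nuclei were stained with Hoechst 33342 (2 ug/mL) and imaged at 20x.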

The nature of test [2]: ATG_CRE_CIS: Attagene CIS-FACTORIAL HepG2 Assay for human cAMP Responsive Element (CRE) binding protein 3 (AID 2282926). The conditions noted are these: HepG2 CRE cis-reporter, Attagene multiplexed mRNA; actives raise or lower the signal. In short, it runs like this:
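Transfected HepG2 were treated for 24 hours, then RNA was extracted and reporter cDNA amplified with sequence-specific primers. Labelled fragments were separated by capillary electrophoresis, and the CRE signal was fitted bidirectionally with DMSO as baseline.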

Test [3] addresses CCAAT/enhancer-binding protein beta (Homo sapiens) (UniProt P17676). The experiment in a line: ATG_C_EBP_CIS: Attagene CIS-FACTORIAL HepG2 Assay for human CCAAT/Enhancer Binding Protein (C/EBP) beta (AID 2282927). The conditions noted are these: HepG2 Attagene cis-factorial transcription factor reporter; actives raise or lower the signal. In short, it runs like this:
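Following a 24 h incubation with test chemical, transfected HepG2 cells yielded RNA whose reporter transcripts were quantified by RT-PCR and fluorescent capillary electrophoresis, with DMSO serving as baseline for bidirectional fitting.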

A short description of test [4]: ATG_CMV_CIS: Attagene CIS-FACTORIAL HepG2 Assay for human CMV (Internal Marker) (AID 2282928).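 Further: endpoint acts as a background internal control marker rather than a target.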 The following applies: HepG2 CMV promoter reporter, transcription factor profiling; actives raise or lower the signal. In short, it runs like this: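 Cell system: HepG2, transiently transfected multiple reporter units under cis promoters. Exposure: 24 h. Detection: RT-PCR, FAM labeling, HpaI digestion, capillary electrophoresis. Analysis: bidirectional, DMSO baseline.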

Test [5] in a line: ATG_DR4_LXR_CIS: Attagene CIS-FACTORIAL HepG2 Assay for human Liver X Receptor (LXR), DR4 submotif (AID 2282929). The conditions noted are these: HepG2 Attagene DR4 cis-reporter, mRNA transcription; actives raise or lower the signal. Put shortly: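 HepG2, transient MRTU transfection, cis-element (DR4) promoter; 24 h compound exposure; total RNA → oligo(dT) RT → PCR → 6-FAM primer extension → HpaI cut → CE. Gain/loss vs DMSO, bidirectional fit.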

The target in test [6] is Aryl hydrocarbon receptor (Homo sapiens) (UniProt P35869). The experiment in a line: ATG_Ahr_CIS: Attagene CIS-FACTORIAL HepG2 Assay for human Aryl Hydrocarbon Receptor (Ahr) (AID 2282930). The following applies: HepG2 AhR cis-factorial reporter transcription; actives raise or lower the signal. In short, it runs like this:
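Values derive from bidirectional fitting against DMSO negative control. Underlying signal: cis-element reporter mRNA in transiently transfected HepG2, harvested 24 h post-dose and measured by RT-PCR plus capillary electrophoresis.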

Test [7] is described as follows: ATG_AP_1_CIS: Attagene CIS-FACTORIAL HepG2 Assay for human Activator Protein 1 (AP-1) (AID 2282931). The conditions noted are these: HepG2 Attagene cis-factorial AP-1 reporter mRNA; actives raise or lower the signal. In short, it runs like this:
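Transient MRTU transfection of HepG2 → 24 h chemical treatment → RNA isolation, RT-PCR, 6-FAM labelling, HpaI digest → capillary electrophoresis. Fit: bidirectional, DMSO negative control.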

Test [8] can be described thus: ATG_AP_2_CIS: Attagene CIS-FACTORIAL HepG2 Assay for human Activator Protein 2 (AP-2) (AID 2282932). The following applies: HepG2 AP-2 cis-reporter, Attagene transcription factor profiling; actives raise or lower the signal. In short, it runs like this: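 HepG2 cells were transiently transfected with multiple cis-promoter reporter transcription units and dosed for 24 h. Reporter mRNA was measured by RT-PCR with capillary electrophoresis fluorescence; bidirectional fits relative to DMSO baseline.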

Test [9] can be described thus: ATG_BRE_CIS: Attagene CIS-FACTORIAL HepG2 Assay for human Bone Morphogenetic Protein (BMP) Response Element (BRE) (AID 2282933). The conditions noted are these: HepG2 BMP response element reporter, Attagene transcription factor profiling; actives raise or lower the signal. In short, it runs like this: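 After a 24 h chemical treatment, transiently transfected HepG2 cells were lysed for RNA; reporter transcripts were quantified by fluorescent RT-PCR and capillary electrophoresis, normalised to DMSO.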

Test [10] addresses Retinoic acid receptor alpha (Homo sapiens) (UniProt P10276). As to the kind of experiment: ATG_DR5_RAR_CIS: Attagene CIS-FACTORIAL HepG2 Assay for human Retinoic Acid Receptor Alpha (RARE), DR5 submotif (AID 2282934). The conditions noted are these: HepG2 Attagene cis-factorial RARE DR5 reporter, mRNA; actives raise or lower the signal. Put shortly: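 Endpoint fitted in both directions relative to DMSO as negative control. It reflects DR5 cis-element reporter mRNA induction in transiently transfected HepG2 cells, measured 24 h after dosing through RT-PCR and fluorescent capillary electrophoresis.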

Test [11] has as its target Transcription factor E2F1 (Homo sapiens) (UniProt Q01094). As to the kind of experiment: ATG_E2F_CIS: Attagene CIS-FACTORIAL HepG2 Assay for human E2F Transcription Factor 1 (AID 2282935). The conditions noted are these: HepG2 Attagene cis-reporter, E2F reporter RNA transcripts; actives raise or lower the signal. Put shortly:
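HepG2 cells transiently transfected with multiplexed cis-element reporter units, dosed for 24 h. Reporter mRNA measured by RT-PCR, 6-FAM primer-extension labeling, HpaI digestion and capillary electrophoresis; bidirectional fit versus DMSO baseline.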

Test [12] can be described thus: ATG_E_Box_CIS: Attagene CIS-FACTORIAL HepG2 Assay for human Enhancer Box (E-box) (AID 2282936). The following applies: HepG2 E-box cis-reporter transcription, actives raise or lower the signal. Put shortly:
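HepG2 cells transiently transfected with multiplexed cis-element reporter units sensing endogenous transcription factor activity; 24 h compound exposure. Reporter mRNA measured by RT-PCR, 6-FAM primer extension, HpaI digestion and capillary electrophoresis; bidirectional fit versus DMSO.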

A short description of test [13]: ATG_M_61_CIS: Attagene CIS-FACTORIAL HepG2 Assay for M61 Transcription Factor (Internal Marker) (AID 2282937). The following applies: HepG2 Attagene CIS-FACTORIAL M61 internal marker reporter; actives raise or lower the signal. In short, it runs like this:
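Human liver HepG2, transient MRTU transfection (cis promoter elements), 24 h compound. Total RNA → oligo(dT) RT → PCR → FAM label → HpaI → CE. Internal background marker; bidirectional fitting, DMSO = baseline.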

The nature of test [14]: ATG_EGR_CIS: Attagene CIS-FACTORIAL HepG2 Assay for human Early Growth Response 1 (EGR1) (AID 2282938). The following applies: HepG2 Attagene CIS-FACTORIAL EGR reporter mRNA; actives raise or lower the signal. Put shortly: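 Transient transfection of human HepG2 with multiple cis-regulated reporter units, chemical exposure 24 h, total RNA isolated. Reverse transcription, PCR, fluorescent labelling and capillary electrophoresis quantify reporter transcripts; activity fitted bidirectionally against DMSO.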

Test [15] is described as follows: ATG_M_19_CIS: Attagene CIS-FACTORIAL HepG2 Assay for M19 Transcription Factor (Internal Marker) (AID 2282939). The conditions noted are these: HepG2 Attagene CIS-FACTORIAL M19 internal marker reporter; actives raise or lower the signal. Put shortly: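 In this multiplexed cell assay, transiently transfected HepG2 reporter units report endogenous transcription-factor activity; after 24 hours of treatment, labelled reporter cDNA fragments are quantified by capillary electrophoresis and fitted bidirectionally against DMSO.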

Test [16] is described as follows: ATG_ERE_CIS: Attagene CIS-FACTORIAL HepG2 Assay for Estrogen Response Element (ERE) (AID 2282940). The conditions noted are these: HepG2 ERE cis-reporter, Attagene RNA transcript; actives raise or lower the signal. In short, it runs like this: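 Measuring endogenous transcription factor output, the assay doses transfected HepG2 cells for 24 hours and quantifies reporter transcripts by fluorescent RT-PCR and capillary electrophoresis, with DMSO as baseline.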

Test [17] can be described thus: ATG_Ets_CIS: Attagene CIS-FACTORIAL HepG2 Assay for human Erythroblast Transformation Specific (ETS) (AID 2282941). The conditions noted are these: HepG2 ETS cis-reporter transcription, actives raise or lower the signal. Put shortly:
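After transient cis-reporter transfection, HepG2 cells receive test chemical for 24 h. Reporter mRNA levels, measured by RT-PCR and capillary electrophoresis fluorescence, are analysed bidirectionally relative to the DMSO baseline.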

Test [18] concerns the target Hepatocyte nuclear factor 3-beta (Homo sapiens) (UniProt Q9Y261). The experiment in a line: ATG_FoxA2_CIS: Attagene CIS-FACTORIAL HepG2 Assay for human Forkhead box A2 (FOXA2) (AID 2282942). The following applies: HepG2 cis-reporter transcription factor activity, 24 h; actives raise or lower the signal. In short, it runs like this: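 Transient MRTU transfection of HepG2 liver cells; 24 h treatment; total RNA → oligo(dT) RT → PCR → FAM primer extension → HpaI cut → CE. Bidirectional fit vs DMSO.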

Test [19] can be described thus: ATG_FoxO_CIS: Attagene CIS-FACTORIAL HepG2 Assay for human Forkhead box O (FoxO) (AID 2282943). The following applies: HepG2 Attagene cis-reporter, FoxO element, mRNA; actives raise or lower the signal. In short, it runs like this: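 Values reflect reporter mRNA induction or loss in HepG2 cells 24 h post-dosing, fitted bidirectionally with DMSO as negative control and baseline. Detection used RT-PCR and fluorescence capillary electrophoresis.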

The nature of test [20]: ATG_GATA_CIS: Attagene CIS-FACTORIAL HepG2 Assay for human GATA Binding Protein (AID 2282944). The conditions noted are these: HepG2 GATA cis-element reporter, Attagene multiplex mRNA; actives raise or lower the signal. Put shortly:
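Measures endogenous transcription factor-driven reporter mRNA in HepG2 cells transiently carrying cis-regulated constructs. 24 h dosing; RNA via oligo(dT) reverse transcription, PCR, HpaI digestion, capillary electrophoresis; fitted relative to DMSO.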

“And” between values parts separate entries of the source, which are not always exact repeats. Identical values can stand only once. Where a structure was tested more than once in an assay, its records may differ in their call. The source made the active and inactive calls. How the source made its calls: active means hit-call score of the fitted dose curve at least 0.9, where 1 is the maximum; inactive means score below 0.9.

Hepatocyte nuclear factor 3-beta (Homo sapiens), sequence (Q9Y261 whole entry, looked up): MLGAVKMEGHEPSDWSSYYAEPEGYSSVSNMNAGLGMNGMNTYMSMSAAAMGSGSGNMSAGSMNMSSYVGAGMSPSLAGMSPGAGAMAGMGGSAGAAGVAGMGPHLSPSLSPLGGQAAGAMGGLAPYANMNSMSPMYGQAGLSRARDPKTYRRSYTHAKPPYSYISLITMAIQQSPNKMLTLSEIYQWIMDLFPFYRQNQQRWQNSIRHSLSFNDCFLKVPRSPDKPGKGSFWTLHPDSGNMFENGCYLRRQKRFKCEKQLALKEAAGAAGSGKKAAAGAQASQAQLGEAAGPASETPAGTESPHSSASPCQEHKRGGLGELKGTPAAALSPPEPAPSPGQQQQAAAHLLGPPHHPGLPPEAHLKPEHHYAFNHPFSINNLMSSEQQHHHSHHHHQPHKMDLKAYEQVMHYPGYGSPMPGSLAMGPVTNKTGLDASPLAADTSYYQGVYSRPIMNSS
Retinoic acid receptor alpha (Homo sapiens), sequence (P10276 whole entry, looked up): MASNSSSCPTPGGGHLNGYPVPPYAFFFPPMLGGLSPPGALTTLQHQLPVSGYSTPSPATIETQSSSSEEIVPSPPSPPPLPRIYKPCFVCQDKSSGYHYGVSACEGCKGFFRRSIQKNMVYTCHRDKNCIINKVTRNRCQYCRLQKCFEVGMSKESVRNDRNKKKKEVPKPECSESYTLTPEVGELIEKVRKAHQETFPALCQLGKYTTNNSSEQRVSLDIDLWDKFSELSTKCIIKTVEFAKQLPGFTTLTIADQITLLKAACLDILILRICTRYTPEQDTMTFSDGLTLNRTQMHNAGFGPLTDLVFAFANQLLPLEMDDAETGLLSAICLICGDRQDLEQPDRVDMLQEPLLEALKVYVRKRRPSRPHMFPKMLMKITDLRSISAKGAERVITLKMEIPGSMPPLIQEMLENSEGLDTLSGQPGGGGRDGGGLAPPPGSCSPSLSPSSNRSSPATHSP
Aryl hydrocarbon receptor (Homo sapiens), sequence (P35869 whole entry, looked up): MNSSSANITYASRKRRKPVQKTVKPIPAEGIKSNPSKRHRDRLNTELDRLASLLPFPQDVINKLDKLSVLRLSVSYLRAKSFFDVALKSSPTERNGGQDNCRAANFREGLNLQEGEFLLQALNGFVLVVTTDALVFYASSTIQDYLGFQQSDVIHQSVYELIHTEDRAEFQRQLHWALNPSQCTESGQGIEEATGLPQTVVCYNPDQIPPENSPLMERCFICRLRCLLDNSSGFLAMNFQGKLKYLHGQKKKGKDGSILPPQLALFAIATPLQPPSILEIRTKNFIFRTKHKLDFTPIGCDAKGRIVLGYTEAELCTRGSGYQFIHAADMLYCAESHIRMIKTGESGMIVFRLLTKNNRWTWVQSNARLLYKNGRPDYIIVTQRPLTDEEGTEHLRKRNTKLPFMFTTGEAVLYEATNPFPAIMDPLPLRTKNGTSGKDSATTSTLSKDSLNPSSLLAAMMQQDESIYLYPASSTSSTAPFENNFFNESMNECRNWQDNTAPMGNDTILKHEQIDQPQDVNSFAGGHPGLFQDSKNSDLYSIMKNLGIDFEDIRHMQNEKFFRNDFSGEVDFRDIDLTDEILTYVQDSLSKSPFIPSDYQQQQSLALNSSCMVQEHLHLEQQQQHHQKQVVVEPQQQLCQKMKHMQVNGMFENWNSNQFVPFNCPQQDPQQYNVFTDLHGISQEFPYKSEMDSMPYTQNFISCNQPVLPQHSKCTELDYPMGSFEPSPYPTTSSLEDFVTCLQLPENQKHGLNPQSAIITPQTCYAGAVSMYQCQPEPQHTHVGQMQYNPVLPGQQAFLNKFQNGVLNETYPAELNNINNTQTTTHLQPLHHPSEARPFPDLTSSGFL
Transcription factor E2F1 (Homo sapiens), sequence (Q01094 whole entry, looked up): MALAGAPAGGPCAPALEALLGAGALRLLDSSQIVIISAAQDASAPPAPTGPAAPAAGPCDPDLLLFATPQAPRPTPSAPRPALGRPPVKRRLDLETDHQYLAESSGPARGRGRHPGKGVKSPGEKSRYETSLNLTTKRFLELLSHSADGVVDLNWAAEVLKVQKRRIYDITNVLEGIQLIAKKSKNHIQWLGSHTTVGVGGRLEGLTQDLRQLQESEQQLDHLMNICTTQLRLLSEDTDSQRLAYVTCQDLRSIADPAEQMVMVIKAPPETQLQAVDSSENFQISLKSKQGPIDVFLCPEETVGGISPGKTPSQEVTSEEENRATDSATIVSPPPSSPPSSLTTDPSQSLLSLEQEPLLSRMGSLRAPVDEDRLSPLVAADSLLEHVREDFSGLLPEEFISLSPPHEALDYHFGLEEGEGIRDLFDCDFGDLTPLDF
CCAAT/enhancer-binding protein beta (Homo sapiens), sequence (P17676 whole entry, looked up): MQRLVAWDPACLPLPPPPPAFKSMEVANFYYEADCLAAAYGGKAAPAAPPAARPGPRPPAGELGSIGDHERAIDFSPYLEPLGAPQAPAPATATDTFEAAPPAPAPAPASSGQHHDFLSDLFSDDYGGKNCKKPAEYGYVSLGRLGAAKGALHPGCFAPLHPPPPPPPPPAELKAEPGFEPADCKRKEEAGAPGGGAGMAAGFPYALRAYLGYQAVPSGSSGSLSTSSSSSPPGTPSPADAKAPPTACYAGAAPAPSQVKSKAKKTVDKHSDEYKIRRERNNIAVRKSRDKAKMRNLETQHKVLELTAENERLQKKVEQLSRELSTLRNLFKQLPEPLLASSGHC

By AC50 is commonly meant the concentration giving half of the maximal activity seen. For `OC1CCCCC1`, the outcome in [1], in test [2], in [3], in test [4], in test [5] and in test [6] was inactive. Also, the call in [7], in [8], in test [9], in test [10], in test [11] and in test [12] was inactive. Further, the result in test [13], in [14], in test [15], in test [16], in [17] and in test [18] was inactive. Also, the compound was called inactive in test [19] and in test [20]. Further, the AC50 in test [16] was 100 µM (active).

Take `C=C(C)C(=O)OCCC(F)(F)C(F)(F)C(F)(F)C(F)(F)C(F)(F)C(F)(F)F`: the result in test [1], in test [2], in [3], in [4], in test [5] and in test [6] was inactive. The result in [7], in test [8], in test [9], in test [11], in test [12] and in test [13] was inactive. For the same compound, the call in test [14], in test [18], in test [19] and in test [20] was inactive. Besides, the AC50 in test [6] is 54.4 µM (active); in [16], 57.4 µM (active) and 150 µM (active).

As for `c1ccc2c(c1)Cc1ccccc1-2`, the outcome in test [1], in [2], in test [3], in test [4], in test [5] and in test [6] was inactive. Further, the result in test [7], in test [8], in test [9], in [10], in test [11] and in test [12] was inactive. The result in test [13], in test [14], in test [18], in [19] and in test [20] was inactive. The AC50 in [16] was 100 µM (active).

As for `Nc1cccc2c(N)cccc12`, the call in [1], in test [2], in [3], in test [4], in [5] and in test [8] was inactive. For the same compound, the compound was called inactive in test [9], in test [10], in test [11], in test [12], in test [13] and in [14]. Besides, the result in test [15], in test [16], in test [18], in test [19] and in [20] was inactive. For the same compound, the AC50 in test [6] is 2.85 µM (active); in [7] it was 77.7 µM (active).

For the compound `CCCCCCCCCCCCCCCS(=O)(=O)Oc1ccccc1`, the compound was called inactive in test [1], in test [2], in [3], in test [4], in [5] and in test [6]. The result in [7], in [8], in test [9], in test [10], in test [11] and in test [12] was inactive. The compound was classed as inactive in test [13], in test [14], in test [15], in test [16], in test [18] and in [19]. Moreover, the result in test [20] was inactive.

For `CC[C@H](c1ccc(O)cc1)[C@@H](CC)c1ccc(O)cc1`, the result in [1], in [2], in [3], in [5], in test [6] and in [9] was inactive. Also, the outcome in test [11], in test [12], in [13], in test [14], in test [18] and in test [19] was inactive. In addition, the compound was called inactive in test [20]. The AC50 in [4] was 12.5 µM (active) and 11.1 µM (active) and 7.79 µM (active); in test [5], 11.1 µM (active) and 11 µM (active); in test [7], 11.1 µM (active) and 7.83 µM (active) and 9.21 µM (active); in test [14] it was 11.1 µM (active); in test [16] it was 1.02 nM (active) and 3.79 nM (active) and 1.01 nM (active).
